Assay results from the supplement of paper PMC12340641.
Where a name gives a salt, the structure may show the parent alone.

How the values were obtained:
[1] = biological target: IKZF1 (dCK*-IKZF1 fusion in HEK293FT) (UniProt Q13422); test: inhibition of IKZF1 HTRF signal (DMSO = 0%, pomalidomide 10 uM = 100%); higher = lower IKZF1 protein level; conditions: compound concentration: 5 uM, overnight (~20 h)
How it was run: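 Percent inhibition of IKZF1 signal was calculated per plate with vehicle and a reference degrader as anchors. The anchors were 0% for vehicle and 100% for the degrader, applied to background-subtracted 665/620 nm time-resolved FRET ratios from a commercial HTRF total-IKZF1 kit. Signal came from HEK293FT cells stably expressing an IKZF1 fusion, treated overnight at 37 °C with 5 μM compound in single wells of 384-well plates.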

[2] = system: HEK293FT dCK*-only; test: relative growth in counter assay (no AraC = 100%, AraC + DMSO = 0%); higher = more growth rescue independent of IKZF1; conditions: compound concentration: 5 uM; AraC concentration: 0.3 uM; overnight pretreatment + 4 days AraC
How it was run: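 Nuclei were counted by imaging after Hoechst 33342 staining on day 5, in HEK293FT cells (300/well, 384-well) expressing only an engineered kinase construct. Compound at 5 μM went in 2 h after seeding, followed after overnight at 37 °C by a nucleoside suicide substrate at 0.3 μM plus medium for 4 days. Per plate, wells lacking suicide substrate defined 100% and those with substrate plus vehicle defined 0%.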

[3] = system: HEK293FT dCK*-IKZF1; test: relative growth recovery (pomalidomide 10 uM = 100%, DMSO = 0%); higher = more growth rescue (IKZF1 fusion degradation); conditions: compound concentration: 5 uM; AraC concentration: 0.3 uM; overnight pretreatment + 4 days AraC
How it was run: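 Means of duplicates from different days are given for growth recovery, normalised per plate against a reference degrader and vehicle. The reference degrader set the 100% level and vehicle the 0% level. HEK293FT cells stably expressing a deoxycytidine kinase–IKZF1 fusion (300/well, 384-well) received 5 μM compound 2 h after seeding and, after overnight at 37 °C, 0.3 μM of a nucleoside suicide substrate plus medium for 4 days. Nuclei stained with Hoechst 33342 were then counted by whole-well imaging on day 5.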

Chain of IKZF1 (dCK*-IKZF1 fusion in HEK293FT) (Q13422 whole entry, looked up, the tested form may be a part): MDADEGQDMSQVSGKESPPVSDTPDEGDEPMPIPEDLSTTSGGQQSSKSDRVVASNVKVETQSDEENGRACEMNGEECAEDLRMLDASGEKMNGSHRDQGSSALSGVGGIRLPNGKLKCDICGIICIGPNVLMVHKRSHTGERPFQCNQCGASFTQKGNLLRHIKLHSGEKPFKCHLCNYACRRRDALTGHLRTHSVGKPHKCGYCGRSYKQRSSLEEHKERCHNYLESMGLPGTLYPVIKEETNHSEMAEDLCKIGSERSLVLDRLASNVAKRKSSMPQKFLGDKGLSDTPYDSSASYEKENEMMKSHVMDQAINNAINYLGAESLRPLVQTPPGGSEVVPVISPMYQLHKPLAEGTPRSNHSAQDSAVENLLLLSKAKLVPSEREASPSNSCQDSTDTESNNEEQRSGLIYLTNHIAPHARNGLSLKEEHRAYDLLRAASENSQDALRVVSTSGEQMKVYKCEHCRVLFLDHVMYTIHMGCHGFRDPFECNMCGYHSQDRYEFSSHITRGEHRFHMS

SMILES	inhibition of IKZF1 HTRF signal [1]	relative growth in counter assay [2]	relative growth recovery [3]
COC(=O)Nc1nc2ccc(Sc3ccccc3)cc2[nH]1	-26.6%	-32.4%	-9.72%
CCCCNC(=O)NS(=O)(=O)c1ccc(C)cc1	-29.8%	0.26%	-3.39%
O=C(Nc1cc(C(F)(F)F)cc(C(F)(F)F)c1)Nc1c(Br)cc(Br)cc1-c1nnn[nH]1	-17%	-2.42%	-4.01%
Nc1ncn([C@@H]2O[C@H](CO)C(O)C2O)c(=O)n1 (stereo partly drawn) [Azacitidine]	-5.73%	4.37%	-3.45%
CSc1ccc2c(c1)N(CCC1CCCCN1C)c1ccccc1S2 (stereo not drawn) [Thioridazine HCl]	-1.96%	-2.48%	-2.37%
CCCCCCCCCCCCC[N+](C)(C)Cc1ccccc1	7.81%	-14.8%	-5.53%
CN1CCN(CCCN2c3ccccc3Sc3ccc(Cl)cc32)CC1	-26.7%	4.19%	1.47%
CC(=NNc1nnc2c(n1)[nH]c1c(C)cccc12)c1ccccn1	40.7%	-31.6%	-12.7%
O=C1c2ccccc2C(Cc2ccncc2)(Cc2ccncc2)c2ccccc21	-38.8%	-4.37%	5.88%
CN(C)CC(O)Cn1c2ccc(Br)cc2c2cc(Br)ccc21 (stereo not drawn) [wiskostatin]	-32.4%	-9.92%	-2.88%
Nc1ccc(S(=O)(=O)Nc2ncccn2)cc1	-27.2%	-9.24%	2.56%
CN(C)CCC=C1c2ccccc2CCc2ccccc21 [Amitriptyline HCl]	22.6%	6.15%	-1.42%
CC(CN(C)C)CN1c2ccccc2Sc2ccccc21 (stereo not drawn)	-50.1%	1.07%	-2.14%
OCCN1CCN(CCCN2c3ccccc3Sc3ccc(Cl)cc32)CC1	-36.5%	3.78%	4.08%
CC[C@@]1(O)C(=O)OCc2c1cc1n(c2=O)Cc2cc3c(CN(C)C)c(O)ccc3nc2-1 [Topotecan HCl]	54.2%	-34.6%	-13.3%
CO[C@H]1/C=C/O[C@@]2(C)Oc3c(C)c(O)c4c(O)c(c(C=NN5CCN(C)CC5)c(O)c4c3C2=O)NC(=O)C(C)=CC=CC(C)[C@@H](O)[C@@H](C)[C@H](O)[C@H](C)[C@@H](OC(C)=O)[C@H]1C (stereo partly drawn) [Rifampin (Rifampicin)]	-102%	-0.8%	-2.73%
CNCCC(Oc1ccc(C(F)(F)F)cc1)c1ccccc1 (stereo not drawn) [Fluoxetine HCl]	-26.7%	-5.41%	1.15%
CC1(S(=O)(=O)[O-])CC(=O)c2ccccc2C1=O (stereo not drawn) [menadione-bisulfite]	9.55%	-12.2%	-7.9%
CCOC(=O)Nc1nc2ccccc2[nH]1	-22.3%	2.38%	-1.88%
c1ccc(C2(c3ccccc3)CC2=C2NCCN2)cc1 [cibenzoline]	-50%	0.23%	-0.4%
CCCCC(CC)COc1ccc(-c2nc(-c3ccc(OC)cc3)nc(-c3ccc(OCC(CC)CCCC)cc3O)n2)c(O)c1 (stereo not drawn)	-35.1%	12.9%	1.75%
CC[C@@]1(O)C(=O)OCc2c1cc1n(c2=O)Cc2cc3cc(O)ccc3nc2-1 [10-Hydroxycamptothecin]	38.4%	-34%	-13.2%

SMILES	inhibition of IKZF1 HTRF signal [1]	relative growth in counter assay [2]	relative growth recovery [3]
O=C1Nc2c(ccc(Cl)c2Cl)C1=NO	-26.5%	-8.31%	-2.38%
O=C(CCCCCCC(=O)NO)NO	-47.9%	-7.76%	-0.655%
COC(=O)C1=C(C)NC(C)=C(C(=O)OC(C)(C)CN(C)CCC(c2ccccc2)c2ccccc2)C1c1cccc([N+](=O)[O-])c1 (stereo not drawn) [lercanidipine]	-5.35%	-6.01%	1.64%
O=C1Nc2ccc(I)cc2/C1=C/c1cc(Br)c(O)c(Br)c1	-34.2%	4.46%	-2.06%
CC(CCc1ccc(O)cc1)NCCc1ccc(O)c(O)c1 (stereo not drawn) [Dobutamine (hydrochloride)]	-39.6%	-8.05%	-1.22%
CC[C@]1(O)C[C@H]2CN(CCc3c([nH]c4ccccc34)[C@@](C(=O)OC)(c3cc4c(cc3OC)N(C=O)[C@H]3[C@@](O)(C(=O)OC)[C@H](OC(C)=O)[C@]5(CC)C=CCN6CC[C@]43[C@@H]65)C2)C1 [Vincristine Sulfate]	33.3%	-33.5%	-12.2%
CC(=O)Oc1ccccc1C(=O)Nc1ncc([N+](=O)[O-])s1	22.3%	-5.9%	0.37%
C=C1/C(=C\C=C2/CCC[C@]3(C)[C@@H]([C@H](C)/C=C/C=C/C(O)(CC)CC)CC[C@@H]23)C[C@@H](O)C[C@@H]1O [Seocalcitol]	-23.4%	14.2%	6.88%
CCN(c1ccccc1)c1cc(NC)[n+](C)c(C)n1	26.3%	3.09%	-0.645%
Cc1ccc(/C=C2\CNC/C(=C\c3ccc(C)cc3)C2=O)cc1	-70%	-34.5%	-12.6%
O=C1Nc2ccccc2/C1=C1/Nc2ccccc2/C1=N\O [indirubin-3-monoxime]	-16.5%	4.61%	1.19%
S=C=Nc1ccc(N=C=S)cc1	20.8%	3.25%	-1.61%
CCS(=O)(=O)N(C)[C@@H]1c2cc(C#N)ccc2OC(C)(C)[C@H]1O.CCS(=O)(=O)N(C)[C@H]1c2cc(C#N)ccc2OC(C)(C)[C@@H]1O (racemic) [chromanol-(+/-)]	-29.6%	1.25%	0.645%
CC[C@H](CO)Nc1nc(Nc2cccc(-c3ccccn3)c2)c2ncn(C(C)C)c2n1	-29.5%	-0.26%	-2.95%
CN1CCN(CCCN2c3ccccc3Sc3ccc(C(F)(F)F)cc32)CC1 [Trifluoperazine  HCl]	-1.13%	28.7%	3.73%
NC(=S)N/N=C/c1ncccc1N [Triapine]	-21.7%	-34.8%	-13%
CC(C)/N=c1/cc2n(-c3ccc(Cl)cc3)c3ccccc3nc-2cc1Nc1ccc(Cl)cc1 [Clofazimine]	6.09%	3.02%	-0.03%
COc1ccc(CCCOC(Cn2ccnc2)c2ccc(OC)cc2)cc1 (stereo not drawn)	-18.7%	-32.6%	-9.78%
c1cc2c(cc1C1CCCCC1)c1c3n2CCNC3CCC1 (stereo not drawn) [tetrindole]	-27.2%	-33%	-9.3%
OCCCNc1cc(-c2ccnc(Nc3cccc(Cl)c3)n2)ccn1	14.5%	-34.4%	-12.8%
Cc1cc(N2CCCCC2)nc2ccccc12	-32%	-2.77%	-1.01%
Clc1ccc(C(Cn2ccnc2)OCc2c(Cl)cccc2Cl)c(Cl)c1 (stereo not drawn) [Isoconazole nitrate (Travogen)]	-10.4%	0.7%	-3.42%

SMILES	inhibition of IKZF1 HTRF signal [1]	relative growth in counter assay [2]	relative growth recovery [3]
O=C(CSc1nnc2c(n1)[nH]c1ccccc12)Nc1ccc(Cl)cn1	4.2%	-5.82%	1.11%
CC1(C)C(=O)N=C2C1=C(O)C(=O)c1ccccc12	80%	-34.8%	-12.4%
O=C(Nc1ccc(C(O)(C(F)(F)F)C(F)(F)F)cc1)c1ccc(C(F)(F)F)cc1	-28.5%	49.3%	53.1%
Oc1c(CN2CCCC2)cc(COCc2ccccc2)c2cccnc12	-11.1%	-34.9%	-13.4%
COc1ccc(-c2nc3cc(C4=NNC(=O)CC4C)ccc3[nH]2)cc1 (stereo not drawn) [Pimobendan (Vetmedin)]	-8.62%	-0.97%	-0.495%
O=c1[nH]c(=O)n([C@H]2C[C@H](O)[C@@H](CO)O2)cc1F	-24.3%	-31.1%	-9.89%
OC1=C(C[C@]([C@](CO)=O)(O)C[C@@H]4O[C@@]5([H])C[C@H](N)[C@H](O)[C@H](C)O5)C4=C(O)C3=C1C(C2=CC=CC(OC)=C2C3=O)=O [doxorubicin]	-9.64%	-35.2%	-13.8%
NCCNc1ccc(NCCN)c2c1C(=O)c1ccncc1C2=O.O=C(O)/C=C\C(=O)O.O=C(O)/C=C\C(=O)O [Pixantrone (dimaleate)]	-28.2%	-13%	-1.7%
CCN(CC)CCNc1ccc(CO)c2sc3ccccc3c(=O)c12 [Hycanthone]	-30.4%	-31.9%	-12.3%
C=CC(=O)Nc1cccc(Oc2nc(Nc3ccc(N4CCN(C)CC4)cc3)nc3ccsc23)c1 [Olmutinib]	-18.2%	-23.3%	-7.07%
CCn1c(=O)[nH]c2cc(Cl)c(Cl)cc21	-7.25%	6.81%	-1.89%
CN1C(=O)/C(=C2/C(=O)Nc3ccccc32)c2ccccc21 [Meisoindigo]	-22.1%	-7.74%	-3.15%
CC(C)(C)CC(C)(C)c1ccc(OCCOCC[N+](C)(C)Cc2ccccc2)cc1	16%	-7.09%	-0.695%
COc1cc(N2CCC(N3CCN(C(=O)CNc4cccc5c4C(=O)N(C4CCC(=O)NC4=O)C5=O)CC3)CC2)ccc1Nc1ncc(Cl)c(Nc2ccccc2P(C)(C)=O)n1 (stereo not drawn)	111%	-29.6%	-0.385%
CCCSc1ccc2[nH]c(NC(=O)OC)nc2c1 [Albendazole]	3.53%	6.7%	-0.675%
COC(=O)/C=C/c1cc(O)ccc1O [erbstatin-analog]	-21.1%	-32.8%	-11.6%
Cc1cc(N)c2ccccc2[n+]1CCCCCCCCCC[n+]1c(C)cc(N)c2ccccc21	-29.5%	-14.5%	-3.15%
COCC(=O)O[C@]1(CCN(C)CCCc2nc3ccccc3[nH]2)CCc2cc(F)ccc2[C@@H]1C(C)C [mibefradil]	-3.89%	-13.3%	-3.87%
c1ccc(C(NCc2cccnc2)(c2ccccc2)c2ccccc2)cc1	-26.2%	3.05%	-0.7%
Cc1ccc(-c2ccc(C)cn2)nc1 [abametapir]	-30.6%	4.64%	0.52%
COc1cc(C(=O)NS(=O)(=O)c2ccccc2C)ccc1Cc1cn(C)c2ccc(NC(=O)OC3CCCC3)cc12 [Zafirlukast]	-43.3%	-15.2%	-5.17%
O=C1c2ccccc2-c2n[nH]c3cccc1c23 [pyrazolanthrone]	-38.5%	-9.29%	-5.03%
